The source of these data is PubChem BioAssay.

For part of these data: Results with a measured potency or affinity are listed apart. Activity calls are given as the source filed them.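 The calls were made as follows, unless noted: active = fitted half-maximal concentration within the tested dose range, moderate curve steepness, a statistically real signal drop, and little compound fluorescence or tag-binding interference; inactive = the rest.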

For experiment [1], the target named is Cell division control protein 42 homolog (Homo sapiens) (UniProt P60953). The experiment in a line: activated mutant Cdc42 GTP-binding inhibitors, dose response, biochemical, multiplex bead flow cytometry, Bodipy-FL-GTP (AID 1333). The following applies: bead-based flow cytometry; series mostly up to 100 µM.
Sequence of Cell division control protein 42 homolog (Homo sapiens) (P60953 whole entry, looked up): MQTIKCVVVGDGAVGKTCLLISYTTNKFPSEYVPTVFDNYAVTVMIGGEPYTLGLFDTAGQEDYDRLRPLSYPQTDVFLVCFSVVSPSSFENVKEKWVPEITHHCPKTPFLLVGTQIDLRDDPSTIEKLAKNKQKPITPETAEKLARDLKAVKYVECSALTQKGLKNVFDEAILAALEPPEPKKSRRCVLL
The target is the same in experiment [2]. As to the kind of experiment: wildtype Cdc42 GTP-binding inhibitors, dose response, biochemical, multiplex bead flow cytometry, Bodipy-FL-GTP (AID 1334;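 active = fitted half-maximal concentration within the tested range, moderate curve steepness, significant signal drop, and little compound fluorescence or bead-linkage interference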). The following applies: bead-based flow cytometry, Bodipy-FL-GTP binding to GST-Cdc42; at 100 µM (top of the series) unless noted. (In general: Flow cytometry measures light scatter and fluorescence of single cells or particles in a stream.)

Experiment [3] addresses GTPase HRas (Homo sapiens) (UniProt P01112). The experiment in a line: inhibitors of GTP binding to wildtype Ras, dose response, biochemical, multiplex bead flow cytometry (AID 1335;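 active = fitted half-maximal concentration within 10 nM to 100 µM, steepness 0.5 to 2, significant signal drop, low assay interference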). The following applies: bead-based flow cytometry, Bodipy-GTP binding to GST-Ras; at 100 µM (top of the series) unless noted.
The subject of experiment [4] is Ras-related protein Rab-7a (dog), GTP binding. As to the kind of experiment: Rab7 GTP binding inhibitors, potency, dose response, biochemical, wildtype, multiplex bead flow cytometry (AID 1336; call rule not given here). The following applies: bead-based flow cytometry, fluorescent GTP binding to Rab7; series mostly up to 100 µM.
Experiment [5] concerns the target Ras-related C3 botulinum toxin substrate 1 (Homo sapiens) (UniProt P63000). The experiment in a line: wildtype Rac1 GTP binding inhibitors, dose response, biochemical, multiplex bead flow cytometry (AID 1340;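 active = dose curve with midpoint inside tested range, moderate steepness, plateau gap beyond fit error, low compound glow and bead-link interference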). The following applies: GST-Rac1 beads, Bodipy-FL-GTP binding; at 100 µM (top of the series) unless noted.
For experiment [6], the target named is GTPase HRas (Homo sapiens) (UniProt P01112). The experiment in a line: activated Ras mutant GTP binding inhibitors, dose response, biochemical, multiplex bead flow cytometry (AID 1341;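 active = dose-response curve with midpoint inside the tested range, moderate steepness, significant amplitude and little compound fluorescence or bead-attachment interference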;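 also: GST-tagged constitutively activated Ras mutant immobilized on beads and multiplexed with other GTPases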). The following applies: bead-based flow cytometry, Bodipy-FL-GTP binding; series mostly up to 100 µM.
Sequence of GTPase HRas (Homo sapiens) (P01112 whole entry, looked up): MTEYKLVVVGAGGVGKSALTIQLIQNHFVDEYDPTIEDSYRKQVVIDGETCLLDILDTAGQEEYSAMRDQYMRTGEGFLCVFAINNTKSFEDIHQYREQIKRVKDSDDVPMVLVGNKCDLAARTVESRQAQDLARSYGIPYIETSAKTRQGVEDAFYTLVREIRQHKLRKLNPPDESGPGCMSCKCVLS

With `Cc1cc(OCc2ccc(C(=O)O)o2)ccc1Cl`, the call in experiment [1], in experiment [4] and in experiment [6] was inactive. The fluorescence, percent of control (lower = inhibition) in experiment [2] is 57.7%. For the same molecule, the GTP binding, percent of control in experiment [3] worked out at 85.2%. In addition, the GTP binding signal, raw median fluorescence (lower = inhibition) (MCF (arbitrary fluorescence units)) in experiment [5] was determined as 31.8.
As to `COc1ccccc1N1CCN(S(=O)(=O)c2cccc(F)c2)CC1`, the call in experiment [1], in experiment [4] and in experiment [6] was inactive. Moreover, the fluorescence, percent of control (lower = inhibition) in experiment [2] turned out to be 49%. The molecule further yielded a GTP binding, percent of control in experiment [3] of 62.4%. For the same molecule, the GTP binding signal, raw median fluorescence (lower = inhibition) (MCF (arbitrary fluorescence units)) in experiment [5] amounted to 213.
`C=CCNc1nc(=S)[nH]c2cc(OC)c(OC)cc12`: the molecule was classed as inactive in experiment [1], in experiment [4] and in experiment [6]. In experiment [2], the fluorescence, percent of control (lower = inhibition) was 31.2%. Further, the GTP binding, percent of control in experiment [3] came out at 69.1%. In addition, the GTP binding signal, raw median fluorescence (lower = inhibition) (MCF (arbitrary fluorescence units)) in experiment [5] came out at 148.
Turning to `O=c1c2ccc([N+](=O)[O-])cc2ncn1CCOc1ccccc1`, the molecule was called inactive in experiment [1], in experiment [4] and in experiment [6]. The fluorescence, percent of control (lower = inhibition) in experiment [2] amounted to 48.1%. Besides, the GTP binding, percent of control in experiment [3] stood at 95.3%. In experiment [5], the GTP binding signal, raw median fluorescence (lower = inhibition) (MCF (arbitrary fluorescence units)) came to 188.
Take `CC(C)[C@H](NC(=O)c1ccccc1)C(=O)OCC(=O)NCCc1ccc(F)cc1`: the call in experiment [1], in experiment [4] and in experiment [6] was inactive. In experiment [2], the fluorescence, percent of control (lower = inhibition) stood at 50.5%. Further, in experiment [3], the GTP binding, percent of control worked out at 66.5%. In experiment [5], this molecule had a GTP binding signal, raw median fluorescence (lower = inhibition) (MCF (arbitrary fluorescence units)) of 209.
For `COc1cc(/C=C2\SC(=Nc3ccc(O)cc3)NC2=O)cc(OC)c1O`, the outcome in experiment [1], in experiment [4] and in experiment [6] was inactive. Further, in experiment [2], the fluorescence, percent of control (lower = inhibition) amounted to 36.9%. Moreover, the GTP binding, percent of control in experiment [3] was 79.8%. The same molecule had a GTP binding signal, raw median fluorescence (lower = inhibition) (MCF (arbitrary fluorescence units)) in experiment [5] of 267.
Turning to `COc1ccc2c(c1)c(C(=O)O)cn2CCOc1ccccc1C`, the molecule was called inactive in experiment [1], in experiment [4] and in experiment [6]. Moreover, the fluorescence, percent of control (lower = inhibition) in experiment [2] is 61.2%. Moreover, the GTP binding, percent of control in experiment [3] was found to be 204%. In experiment [5], the GTP binding signal, raw median fluorescence (lower = inhibition) (MCF (arbitrary fluorescence units)) came out at 59.4.
As for `O=C(CCc1nc2ccccc2[nH]c1=O)OCC(=O)N1CCc2ccccc21`, the molecule was called inactive in experiment [1], in experiment [4] and in experiment [6]. Moreover, in experiment [2], the fluorescence, percent of control (lower = inhibition) is 36.8%. For the same molecule, in experiment [3], the GTP binding, percent of control stood at 82.6%. In experiment [5], this molecule displayed a GTP binding signal, raw median fluorescence (lower = inhibition) (MCF (arbitrary fluorescence units)) of 280.
Consider `O=[N+]([O-])c1ccc(/C=C/C2=NN(c3ccccc3)C(c3ccco3)C2)cc1` (centres undefined), for which the molecule was called inactive in experiment [1], in experiment [4] and in experiment [6]. Also, in experiment [2], the fluorescence, percent of control (lower = inhibition) was 135%. Besides, in experiment [3], the GTP binding, percent of control worked out at 132%. This molecule showed a GTP binding signal, raw median fluorescence (lower = inhibition) (MCF (arbitrary fluorescence units)) in experiment [5] of 258.
